# From the supplement of paper PMC6555819
# What was measured:
# Experiment in all cases: PBM binding z-score (relative to random genomic background probes); higher = stronger binding; sequences stand for … in GC…GCGATTGACAGCGTAGAATGAAGG
# [1] = system: FXR:RXRa (NR concentration 270 nM, RXRa partner concentration 90 nM)
# How it was run: (§1)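 Binding z-scores were set against random background probes. The data came from custom Agilent 4×180K protein-binding microarrays carrying double-stranded probes with 34-nt variable regions, incubated 1 h with ligand-free nuclear receptor dimers. Partner-specific antibodies detected binding, and scanned fluorescence was regression-normalized.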
# [2] = system: LXRa:RXRa (NR concentration 270 nM, RXRa partner concentration 90 nM)
# How it was run: as §1
# [3] = system: LXRa homodimer (NR concentration 270 nM)
# How it was run: as §1
# [4] = system: LXRb:RXRa (NR concentration 270 nM, RXRa partner concentration 90 nM)
# How it was run: as §1
# [5] = system: LXRb homodimer (NR concentration 270 nM)
# How it was run: as §1
# [6] = system: PPARa:RXRa (NR concentration 270 nM, RXRa partner concentration 90 nM)
# How it was run: as §1
# [7] = system: PPARg:RXRa (NR concentration 180 nM, RXRa partner concentration 90 nM)
# How it was run: as §1
# [8] = system: PPARg:RXRa 270nM:90nM, anti-RXR (NR concentration 270 nM, RXRa partner concentration 90 nM)
# How it was run: as §1
# [9] = system: PPARg:RXRa 30nM:10nM, anti-RXR (NR concentration 30 nM, RXRa partner concentration 10 nM)
# How it was run: as §1
# [10] = system: PPARg:RXRa 90nM:30nM, anti-RXR (NR concentration 90 nM, RXRa partner concentration 30 nM)
# How it was run: as §1
Sequence,PBM binding z-score [1],PBM binding z-score [2],PBM binding z-score [3],PBM binding z-score [4],PBM binding z-score [5],PBM binding z-score [6],PBM binding z-score [7],PBM binding z-score [8],PBM binding z-score [9],PBM binding z-score [10]
GCGACTGGGGCATCTGCAGGTTACCATAACTTAA,-0.256,0.365,-0.281,1.41,-0.198,1.53,0.863,1.01,-0.39,0.715
CGAACTAGGGCATCCAGGACAGTGAATACATTGA,0.197,-0.226,-0.3,-0.431,-0.651,2.12,3.28,2.52,0.606,1.5
ATCTCTAGGTAACAAGCTCAGTGAAAGAGAGGAC,0.331,0.45,-0.0616,-0.105,0.556,0.394,0.682,0.77,0.327,0.644
ATACCCAGGTGATCGTGAGGTCGTTGATACTAAC,1.37,1.07,0.85,1.07,-0.141,1.35,0.596,0.875,-0.0532,0.317
AGGATGAGGTTAAGATCAGGGAAACAGAATACAT,2.5,2.06,0.0836,2.16,0.492,3.06,1.63,1.38,0.783,1.01
TTACCAAGGTAAAGGTCGTTGATCCCTCTGTAGA,3.54,3.56,0.635,2.91,-0.332,4.13,6.84,7.33,5.9,7.74
CAAACTAGGTCCCGAAAGGTCAAAGTCGAATGAC,5.02,5.71,5.76,5.44,1.82,5.54,4.62,5.24,2.11,4.36
CGAACTAGATCATTGACAGGACAGTGAATAGTAA,-0.0761,-0.268,0.18,-0.274,-0.0892,0.0131,0.572,-0.333,0.0975,0.113
AGAATGAGGTTATTAAAATCAGGGAATTGCGGTC,1.11,1.04,0.0738,1.21,0.192,2.3,1.02,1.43,0.509,0.902
ATCTCTAGGTAAGACTCAGTTCCGTGAAGAACGC,0.132,0.397,0.225,0.111,0.896,-0.155,-0.0539,0.0133,-0.0195,0.0962
CGTCAAAGTTCAACTAAGGTAATGTAAAGCACGC,7.02,6.36,3.99,4.15,2.17,5.15,5,5.65,2.56,4.42
TATACAGGGTCACAGGCCAGAGTACGAATGTCGA,7.56,5.94,2.06,4.84,2.2,6.06,8.05,6.76,3.77,5.75
